We go through 16 molecules from PubChem BioAssay (NCI).

Structures are written as SMILES. The panel holds about 83,000 compounds, 20% with a hit somewhere; the sample as a whole holds those more often.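 96-well plates, one dose, 48 hours. Percent growth reported; active if below 10.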 A number with no mark means an inactive call. Active and inactive are the calls of the source.

Test systems include T-47D breast; MDA-MB-435 melanoma; SW-620 colon; MCF7 breast; HCT-116 colon; HCC-2998 colon; KM12 colon; BT-549 breast.
Holding throughout (test): NCI-60 one-dose screen, 48 h (100 = growth as untreated, 0 = no growth, -100 = all killed)
Holding throughout (settings): 10 µM unless noted

For the molecule `CN(CCn1sc(=O)n(Cc2ccccc2)c1=O)Cc1ccc2c(Cl)cc(Cl)c(O)c2n1`, the growth is 44.9% in the test with T-47D breast; 55.8% with MDA-MB-435 melanoma; 22.7% in the test on SW-620 colon; 29.9% in the test on MCF7 breast; 19% in the test with HCT-116 colon; 52.2% in the test with HCC-2998 colon. Besides, the growth in the test with KM12 colon was 37.1%.
Consider `Cc1ccc(-n2c(=S)[nH]c3sc4c(c3c2=O)CCC(=O)C4)cc1`, for which the growth was 42.4% with T-47D breast; -33.3% (active) with MDA-MB-435 melanoma; 17.8% in the test with SW-620 colon; 14.7% in the test with MCF7 breast; 36.2% with HCT-116 colon; 80.8% in the test on HCC-2998 colon. Besides, the growth with KM12 colon was 41.7%.
Regarding `O=C(CSc1nc(-c2ccccc2)[nH]c1S(=O)(=O)c1ccccc1)NC1CC1`, the growth with T-47D breast was 46.3%; in the test with SW-620 colon, 104%; in the test with MCF7 breast, 65.2%; with HCT-116 colon it was 94.2%; with HCC-2998 colon, 69%; in the test with KM12 colon it was 100%.
For the molecule `CCCCCCCCCCCCCCCCCCOc1ccccc1CC(=O)NCC[N+]1(C)CCCC1`, the growth with T-47D breast is 69.9%; in the test on MDA-MB-435 melanoma, 67.4%; in the test with SW-620 colon it was 64.7%; with MCF7 breast, 53.1%; with HCT-116 colon, 55.9%; in the test on HCC-2998 colon it was 32.7%. Also, the growth in the test with KM12 colon was 18.9%.
With `C#CCn1cnc2c(Nc3cccc(NC(=O)C=C)c3)ncnc21`, the growth in the test on T-47D breast was 72%; in the test on MDA-MB-435 melanoma, 82.6%; in the test with SW-620 colon it was 99.6%; in the test on MCF7 breast, 80.1%; in the test with HCT-116 colon, 85.1%; with HCC-2998 colon it was 105%. For the same molecule, in the test on KM12 colon, the growth is 96.3%.
Consider `Fc1cc(F)cc(C(c2c[nH]c3ccccc23)c2c[nH]c3ccccc23)c1`, for which the growth in the test with T-47D breast is 97%; in the test with MDA-MB-435 melanoma, 103%; in the test with SW-620 colon, 93%; in the test with MCF7 breast it was 110%; in the test on HCT-116 colon, 89.8%; with KM12 colon, 97.5%.
As to `N=C(N)c1ccc(-c2ccc(-c3ccc(Cl)cc3)s2)nc1`, the growth was 56.4% in the test on T-47D breast; -15% (active) with MDA-MB-435 melanoma; -83.5% (active) in the test with SW-620 colon; -73.3% (active) in the test on MCF7 breast; -82.3% (active) with HCT-116 colon; -78.2% (active) with HCC-2998 colon. Moreover, in the test with KM12 colon, the growth is -74.8% (active).
For `Cc1ccccc1NC(=O)c1sc2nc(C)c(C(=O)/C=C/c3ccccc3)cc2c1N`, the growth in the test with T-47D breast is 32%; in the test on MDA-MB-435 melanoma, -22.7% (active); in the test with SW-620 colon, -10.5% (active); with MCF7 breast it was 9.97% (active); with HCT-116 colon, 10.1%; in the test on HCC-2998 colon, -36.9% (active). Also, in the test on KM12 colon, the growth was 9.57% (active).
For `CCn1c(=S)[nH]c2c(=O)n(C)c(=O)n(C)c21`, the growth in the test on T-47D breast is 104%; in the test with MDA-MB-435 melanoma it was 103%; in the test on SW-620 colon, 112%; in the test on MCF7 breast, 102%; with HCT-116 colon it was 93.1%; with KM12 colon it was 111%.
Take `CCOC(=O)c1c2c(n3ccc(C)cc13)C(=O)c1ccccc1C2=O`: the growth in the test with T-47D breast is 92.7%; in the test with MDA-MB-435 melanoma it was 108%; in the test with SW-620 colon it was 89.2%; in the test with MCF7 breast, 82.5%; with HCT-116 colon, 76.5%; with HCC-2998 colon, 101%. Also, the growth with KM12 colon was 94.1%.
Regarding `CN(C)Cc1ccc(NC(=O)c2cncc(C#Cc3cnc(N)c4ncccc34)c2)cc1F`, the growth is 105% in the test with T-47D breast; -89.3% (active) in the test with MDA-MB-435 melanoma; 96.9% with SW-620 colon; -46% (active) with MCF7 breast; 81.4% with HCT-116 colon; 91% in the test with HCC-2998 colon. Further, the growth in the test with KM12 colon was -83.3% (active).
On to `Cn1cc(-c2nc(-c3c[nH]c4ccncc34)cs2)c2ccccc21`, for which the growth is 12.4% with T-47D breast; -89.9% (active) in the test on MDA-MB-435 melanoma; -47% (active) in the test on SW-620 colon; 4.55% (active) with MCF7 breast; -63.4% (active) in the test with HCT-116 colon; -52.3% (active) with HCC-2998 colon. The growth in the test on KM12 colon is 18.7%.
For the molecule `CCCNC(=O)Oc1ccc(/C(=C(/C)Cc2ccc(OC)cc2)c2ccc(OCCCN(C)C)cc2)cc1`, the growth was 70.2% in the test on T-47D breast; 80.3% with MDA-MB-435 melanoma; 97.1% with SW-620 colon; 36.3% in the test on MCF7 breast; 59.5% in the test on HCT-116 colon; 77.7% in the test with HCC-2998 colon. Further, the growth with KM12 colon is 84.1%.
Consider `CCCC(O)Cn1ncc(C(=O)OCC)c1NC(=O)NCc1ccccc1F` (configuration not stated), for which the growth was 87.2% in the test on T-47D breast; 103% in the test with MDA-MB-435 melanoma; 105% in the test with SW-620 colon; 88% with MCF7 breast; 73.8% with HCT-116 colon; 87.8% in the test with HCC-2998 colon. For the same molecule, in the test with KM12 colon, the growth was 97.3%.
For `Cc1ccc(S(=O)(=O)N2CCCC2CO)cc1` (configuration not stated), the growth with T-47D breast was 100%; with MDA-MB-435 melanoma it was 111%; in the test with SW-620 colon, 96.8%; with MCF7 breast it was 91.3%; in the test on HCT-116 colon, 96.8%; in the test on KM12 colon, 104%.
As for `CCC(C)N(c1ccc(Cl)cc1)c1nc(-c2ccc(Br)cc2)cs1` (configuration not stated), the growth in the test with T-47D breast is 78.7%; with BT-549 breast it was 121%; with SW-620 colon, 95.5%; in the test with HCT-116 colon, 91%; in the test with HCC-2998 colon it was 108%; in the test with KM12 colon, 91.5%.
